For eleven compounds, Potency results are on record in PubChem BioAssay (Tox21).

The nature of assay [1]: qHTS assay to identify aromatase inhibitors - cell viability counter screen (AID 743084).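 Further: cells stimulated with testosterone during compound exposure; nearly all actives have a fitted effect of over 55% in size.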 Further: potency means the concentration at half of the fitted maximal effect. Background: qHTS replaces the single test concentration by a dilution series.
The target in assay [2] is Peroxisome proliferator-activated receptor gamma (Homo sapiens) (UniProt P37231). Put plainly: qHTS assay to identify small molecule agonists of the peroxisome proliferator-activated receptor gamma (PPARg) signaling pathway (AID 743094; active means well fitted activation curve with a large enough effect in the signal ratio in the repeat runs, not every such curve was filed as active; the % refers to the signal ratio). In outline:
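Cell-based bla reporter, HEK293H background, PPARg-driven UAS. Pre-incubation 5 h, 37C, 5% CO2. Compound 17 h, 37C. Substrate 1 h RT; fluorescence.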

Assay [3] shares this target. Put plainly: qHTS assay to identify small molecule antagonists of the peroxisome proliferator-activated receptor gamma (PPARg) signaling pathway (AID 743191; calls by dose curve; further: series mostly up to about 63 µM; nearly all actives have a fitted effect of over 30% in size). In a few lines: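 GeneBLAzer PPARg UAS-bla HEK293H cells carrying a UAS-driven beta-lactamase reporter were plated at 3000 cells/well, preincubated 5 h at 37C, then given compound for 17 h at 37C; LiveBLAzer B/G FRET substrate was read after 1 h at room temperature.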

A short description of assay [4]: qHTS assay to identify small molecule antagonists of the peroxisome proliferator-activated receptor gamma (PPARg) signaling pathway - cell viability counter screen (AID 743194). Further: nearly all actives have a fitted effect of over 55% in size. Further: potency means the concentration at half of the fitted maximal effect. To be noted: Potency: co-treated with 50 nM rosiglitazone unless noted. In a few lines: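 PPARg-UAS-bla HEK293H cells were plated, rested 5 h at 37 C, then treated with compounds plus rosiglitazone (50 nM final) for 17 h at 37 C; viability was then read by CellTiter-Glo luminescence after 30 min at room temperature.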

Assay [5] can be described thus: qHTS assay for small molecule agonists of the antioxidant response element (ARE) signaling pathway - cell viability counter screen (AID 743203; calls by dose curve; further: nearly all actives have a fitted effect of over 55% in size; further: potency means the concentration at half of the fitted maximal effect). In outline:
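Measured in the same wells as the beta-lactamase ARE reporter, this read-out is CellTiter-Glo luminescence from HepG2 ARE-bla cells given compounds for 16 hrs.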

Assay [6] in a line: qHTS assay for small molecule activators of the heat shock response signaling pathway - cell viability counter screen (AID 743209). Further: nearly all actives have a fitted effect of over 50% in size. Further: potency means the concentration at half of the fitted maximal effect. In outline:
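Same-well multiplex: after 2.5 h room-temperature incubation with LiveBLAzer B/G substrate and fluorescence reading, CellTiter-Glo reagent was added to HSE-bla HeLa cells that had received compound for 5 h at 37 C; luminescence read after 30 min.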

Assay [7] is described as follows: qHTS assay for small molecule activators of the heat shock response signaling pathway (AID 743210; active means well fitted activation curve with a large enough effect in the signal ratio in the repeat runs, with a control signal flat, not every such curve was filed as active; the % refers to the signal ratio; further: series mostly up to about 63 µM). In outline:
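Heat shock element–beta-lactamase HeLa reporter cells; qHTS with compounds for 5 h at 37 C; detection by FRET substrate fluorescence after 2.5 h at RT.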

Assay [8] in a line: qHTS assay to identify small molecule agonists of the peroxisome proliferator-activated receptor delta (PPARd) signaling pathway - cell viability counter screen (AID 743211). Further: nearly all actives have a fitted effect of over 55% in size. Further: potency means the concentration at half of the fitted maximal effect. In a few lines:
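Viability was measured as CellTiter-Glo luminescence (30 min, room temperature) in the same wells as the beta-lactamase readout. GeneBLAzer PPARd UAS-bla HEK293H cells received compound after 5 h plating and were incubated 17 h at 37 C.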

In assay [9] the target is Peroxisome proliferator-activated receptor delta (Homo sapiens) (UniProt Q03181). Put plainly: qHTS assay to identify small molecule agonists of the peroxisome proliferator-activated receptor delta (PPARd) signaling pathway (AID 743212; calls by dose curve). In outline: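 Beta-lactamase reporter read by fluorescence (LiveBLAzer B/G FRET, 2 h, room temperature). Test agents, in DMSO, incubated at 37 C with PPARd-bla HEK293H cells.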

Assay [10] is described as follows: qHTS assay to identify small molecule antagonists of the peroxisome proliferator-activated receptor delta (PPARd) signaling pathway - cell viability counter screen (AID 743213). Further: nearly all actives have a fitted effect of over 50% in size. Further: potency means the concentration at half of the fitted maximal effect. In outline:
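HEK293H cells with the PPARd UAS-bla reporter, co-treated 17 h at 37 C with compounds and L165041 (300 nM final), were lysed with CellTiter-Glo. Luminescence indicated viable cell content.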

Assay [11] deals with Peroxisome proliferator-activated receptor delta (Homo sapiens) (UniProt Q03181). Put plainly: qHTS assay to identify small molecule antagonists of the peroxisome proliferator-activated receptor delta (PPARd) signaling pathway (AID 743215; active means well fitted inhibition curve with a large enough effect in the signal ratio in the repeat runs, not every such curve was filed as active; the % refers to the signal ratio;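 further: cells stimulated with agonist L165041 at 300 nM final during compound exposure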; further: potency means the concentration at half of the fitted maximal effect). In a few lines: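 Fluorescence from cleaved LiveBLAzer B/G FRET substrate (2 h, room temperature) reports PPARd-driven beta-lactamase in HEK293H UAS-bla cells. Cells had been treated 17 h at 37 C with compound plus 300 nM final L165041.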

Assay [12] in a line: qHTS assay to identify small molecule agonists of the farnesoid-X-receptor (FXR) signaling pathway - cell viability counter screen (AID 743218). Further: nearly all actives have a fitted effect of over 45% in size. Further: potency means the concentration at half of the fitted maximal effect. In a few lines: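 Readout: CellTiter-Glo luminescence, 30 min RT, multiplexed after the FXR-bla FRET reading. HEK 293T FXR-UAS-bla cells received compound 5 h post-plating and were incubated 16 h at 37 C.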
Assay [13] has as its target Vitamin D3 receptor (Homo sapiens) (UniProt P11473). Put plainly: qHTS assay to identify small molecule antagonists of the vitamin D receptor (VDR) signaling pathway (AID 743223; active means well fitted inhibition curve with a large enough effect in the signal ratio in the repeat runs, not every such curve was filed as active; the % refers to the signal ratio). In a few lines:
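Antagonist mode: compound added to VDR-bla cells alongside agonist 1alpha,25-dihydroxyvitamin D3 (3 nM final), incubation 16 h at 37C. Read-out is LiveBLAzer FRET fluorescence, 2 h at room temperature.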

Assay [14] in a line: qHTS assay to identify small molecule that activate the aryl hydrocarbon receptor (AhR) signaling pathway - cell viability counter screen (AID 743086). Further: nearly all actives have a fitted effect of over 45% in size. Further: potency means the concentration at half of the fitted maximal effect. In a few lines:
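HepG2-AhR-luc (HG2L7.5c1) cells, 4000/well, were preincubated 5 h at 37C, exposed to compound in qHTS format for 24 hr at 37C, then given CellTiter-Fluor for 30 min; viability was read as fluorescence in the reporter wells.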

The nature of assay [15]: qHTS assay to identify small molecule antagonists of the farnesoid-X-receptor (FXR) signaling pathway - cell viability counter screen (AID 743221; active means well fitted cell-killing curve with a large enough effect in the repeat runs, not every such curve was filed as active; further: nearly all actives have a fitted effect of over 50% in size; further: potency means the concentration at half of the fitted maximal effect). In a few lines: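 Cytotoxicity counter screen run in the FXR-bla reporter wells: HEK 293T cells exposed to compound with 50 uM (final) chenodeoxycholic acid for 16 h, 37 C, then viability measured by CellTiter-Glo luminescence after 30 min, room temperature.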

Assay [16] addresses Vitamin D3 receptor (Homo sapiens) (UniProt P11473). Put plainly: qHTS assay to identify small molecule agonists of the vitamin D receptor (VDR) signaling pathway (AID 743222; calls by dose curve). In outline:
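Following 4 h attachment at 37C, VDR-bla cells (2,000 per well) received DMSO-dissolved compounds or controls. After 16 h incubation, LiveBLAzer B/G FRET substrate was added and fluorescence read 2 h later at room temperature.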

Assay [17] can be described thus: qHTS assay for small molecule agonists of the antioxidant response element (ARE) signaling pathway (AID 743202; active means well fitted activation curve with a large enough effect in the signal ratio in the repeat runs, not every such curve was filed as active; the % refers to the signal ratio; further: potency means the concentration at half of the fitted maximal effect). In a few lines:
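Following a 16 h, 37 C exposure of reporter HepG2 cells (ARE-driven beta-lactamase, 2,000 cells/well) to compounds, FRET substrate was applied for 2 h at room temperature and fluorescence intensity recorded.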

For assay [18], the target named is Bile acid receptor (Homo sapiens) (UniProt Q96RI1). Put plainly: qHTS assay to identify small molecule antagonists of the farnesoid-X-receptor (FXR) signaling pathway (AID 743217; active means well fitted inhibition curve with a large enough effect in the signal ratio in the repeat runs, not every such curve was filed as active; the % refers to the signal ratio). In outline:
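FRET fluorescence after 2 h room-temperature LiveBLAzer loading gives the readout. Prior step: FXR-bla HEK 293T cells, seeded and incubated 5 h, received test compounds plus 50 uM final CDCA for 16 h at 37 °C.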

Assay [19] has the same target. Put plainly: qHTS assay to identify small molecule agonists of the farnesoid-X-receptor (FXR) signaling pathway (AID 743220; active means well fitted activation curve with a large enough effect in the signal ratio in the repeat runs, not every such curve was filed as active; the % refers to the signal ratio). In a few lines:
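FXR-UAS-bla HEK 293T cells carrying a UAS-driven beta-lactamase reporter were plated for 5 h at 37C/5% CO2, then exposed to DMSO-dissolved Tox21 10K compounds for 16 h at 37C. A LiveBLAzer B/G FRET substrate was loaded for 2 h at room temperature before fluorescence reading.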

Molecules are shown by their SMILES. Several values for one entry are separate records, joined by “and”; a condition that tells them apart may be missing. Identical values can stand only once. Records with an inconclusive call do not appear. Where a structure was tested more than once in an assay, its records may differ in their call. Activity calls are given as the source filed them. Unless noted, the call rests on the fitted dose curve; in most records, active means well fitted curve in the direction sought with a large enough effect in the repeat runs; inconclusive means weak or mixed curves; inactive means no such curve, though single readings can be large; an effect the other way counts as inactive or inconclusive.

Sequence of Peroxisome proliferator-activated receptor delta (Homo sapiens) (Q03181 whole entry, looked up): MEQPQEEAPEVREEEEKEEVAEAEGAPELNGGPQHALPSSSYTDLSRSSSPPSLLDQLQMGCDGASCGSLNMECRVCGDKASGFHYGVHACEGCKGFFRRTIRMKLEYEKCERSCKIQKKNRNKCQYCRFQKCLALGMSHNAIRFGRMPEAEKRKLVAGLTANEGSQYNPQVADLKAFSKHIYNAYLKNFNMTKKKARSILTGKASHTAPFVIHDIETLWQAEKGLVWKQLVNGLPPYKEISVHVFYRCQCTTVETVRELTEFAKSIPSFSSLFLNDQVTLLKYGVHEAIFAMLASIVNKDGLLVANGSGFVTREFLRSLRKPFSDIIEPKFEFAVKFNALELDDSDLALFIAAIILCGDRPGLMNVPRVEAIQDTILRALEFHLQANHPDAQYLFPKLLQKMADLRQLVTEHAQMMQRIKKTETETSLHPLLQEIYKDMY
Sequence of Bile acid receptor (Homo sapiens) (Q96RI1 whole entry, looked up): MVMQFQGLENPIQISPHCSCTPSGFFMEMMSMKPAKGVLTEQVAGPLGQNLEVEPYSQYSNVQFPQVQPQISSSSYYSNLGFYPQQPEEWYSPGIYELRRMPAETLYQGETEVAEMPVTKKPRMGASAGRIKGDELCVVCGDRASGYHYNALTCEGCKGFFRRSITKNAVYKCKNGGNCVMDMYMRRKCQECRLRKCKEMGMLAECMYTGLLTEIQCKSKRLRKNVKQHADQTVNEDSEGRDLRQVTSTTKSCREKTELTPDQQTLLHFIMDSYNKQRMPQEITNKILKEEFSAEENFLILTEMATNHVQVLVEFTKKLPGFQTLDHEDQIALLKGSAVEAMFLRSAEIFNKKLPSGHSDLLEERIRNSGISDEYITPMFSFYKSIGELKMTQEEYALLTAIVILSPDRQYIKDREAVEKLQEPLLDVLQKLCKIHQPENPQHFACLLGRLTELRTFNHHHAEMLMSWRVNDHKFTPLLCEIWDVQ
Sequence of Peroxisome proliferator-activated receptor gamma (Homo sapiens) (P37231 whole entry, looked up): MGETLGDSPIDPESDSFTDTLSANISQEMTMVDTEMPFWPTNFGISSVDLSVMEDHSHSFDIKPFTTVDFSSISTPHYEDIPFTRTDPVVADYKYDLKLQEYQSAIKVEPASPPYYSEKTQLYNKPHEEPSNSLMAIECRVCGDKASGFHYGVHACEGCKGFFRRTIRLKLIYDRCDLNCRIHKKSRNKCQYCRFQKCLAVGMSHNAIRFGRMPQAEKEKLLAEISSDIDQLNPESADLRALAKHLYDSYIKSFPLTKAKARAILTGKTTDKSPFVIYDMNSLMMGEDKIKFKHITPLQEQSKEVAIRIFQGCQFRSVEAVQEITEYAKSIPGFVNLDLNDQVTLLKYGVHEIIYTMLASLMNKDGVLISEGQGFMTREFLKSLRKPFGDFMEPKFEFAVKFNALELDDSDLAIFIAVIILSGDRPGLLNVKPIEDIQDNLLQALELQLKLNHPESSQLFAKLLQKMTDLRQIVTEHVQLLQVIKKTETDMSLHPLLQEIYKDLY
Sequence of Vitamin D3 receptor (Homo sapiens) (P11473 whole entry, looked up): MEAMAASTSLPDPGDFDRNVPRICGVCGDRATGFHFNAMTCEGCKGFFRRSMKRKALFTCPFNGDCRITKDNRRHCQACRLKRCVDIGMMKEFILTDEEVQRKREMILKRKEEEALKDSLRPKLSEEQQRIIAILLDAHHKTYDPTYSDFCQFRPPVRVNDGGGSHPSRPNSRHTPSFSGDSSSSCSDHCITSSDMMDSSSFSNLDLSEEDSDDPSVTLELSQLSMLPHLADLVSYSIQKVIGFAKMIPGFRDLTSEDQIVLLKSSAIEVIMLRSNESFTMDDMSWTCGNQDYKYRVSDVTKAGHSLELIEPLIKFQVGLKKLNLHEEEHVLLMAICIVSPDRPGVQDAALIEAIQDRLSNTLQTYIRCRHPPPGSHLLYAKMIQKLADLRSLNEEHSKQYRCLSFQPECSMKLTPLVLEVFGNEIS

Take `CCC1COC(Cn2cncn2)(c2ccc(Cl)cc2Cl)O1` (configuration not stated): the Potency result in assay [1], in assay [2], in assay [3], in assay [4], in assay [5] and in assay [6] was “inactive” each time. Moreover, the Potency entry in assay [7], in assay [8], in assay [9], in assay [10], in assay [11] and in assay [12] was “inactive” each time. For the same compound, the Potency result in [13] was “inactive”.

As to `C=CC(=O)[O][Sn]([CH2]CCC)([CH2]CCC)[CH2]CCC`, the Potency in [1] is 3.44 µM (active); in assay [14], 4.33 µM (active); in assay [4], 0.389 µM (active); in [5] it was 0.686 µM (active); in assay [6], 3.09 µM (active); in assay [8], 1.95 µM (active). Moreover, the Potency is 3.47 µM (active) in assay [10], 0.776 µM (active) in assay [11], 1.1 µM (active) in [12] and 3.89 µM (active) in [15]. In addition, the Potency entry in assay [16] was “inactive”.

As for `CSC(=O)c1c(C(F)F)nc(C(F)(F)F)c(C(=O)SC)c1CC(C)C`, the Potency result in assay [1], in assay [4], in assay [17], in assay [7], in assay [9] and in assay [11] was “inactive” each time. Further, the Potency result in assay [12] and in assay [15] was “inactive” throughout.

Consider `O=C(O)CCCCCCNC1c2ccccc2CCc2ccccc21`, for which the Potency result in assay [1], in assay [14], in [4], in assay [17], in assay [5] and in assay [6] was “inactive” in each case. For the same compound, the Potency result in [7], in [8], in assay [10], in assay [11], in assay [18] and in assay [12] was “inactive” throughout. For the same compound, the Potency result in assay [16] and in assay [13] was “inactive” each time.

`O=P(Cl)(Cl)Cl`: the Potency result in [1], in [2], in [3], in [4], in assay [17] and in [5] was “inactive” each time. Besides, the Potency result in assay [6], in [7], in assay [8], in assay [11], in assay [12] and in [15] was “inactive” each time.

On to `CO/N=C(/C1=NOCCO1)c1ccccc1Oc1ncnc(Oc2ccccc2Cl)c1F`, for which the Potency is 54.4 µM (active) in assay [1] and 0.544 µM (active) in assay [17]. For the same compound, the Potency result in assay [4], in assay [5], in assay [6] and in [15] was “inactive” each time.

In the case of `COP(=S)(OC)Oc1nc(Cl)c(Cl)cc1Cl`, the Potency entry in [1], in assay [2], in assay [17], in [5], in assay [6] and in assay [7] was “inactive” each time. The Potency result in assay [8], in assay [18], in assay [12], in assay [19] and in assay [15] was “inactive” throughout.

In the case of `O=C1C(Cl)=C(Cl)C(=O)C(Cl)=C1Cl`, the Potency in assay [1] was 10.8 µM (active) and 13.7 µM (active); in [4] it was 6.92 µM (active); in assay [5], “inactive and 13.7 µM (active)”; in assay [8] it was 15.5 µM (active); in assay [10], 13.8 µM (active); in assay [12], “inactive and 19.5 µM (active)”. The Potency result in [9], in assay [18], in assay [15] and in assay [16] was “inactive” in each case.

Consider `COc1c2c(cc3c1OCO3)CCN(C)C2`, for which the Potency entry in assay [1], in assay [2], in [4], in assay [17], in assay [6] and in assay [7] was “inactive” throughout. The Potency entry in assay [8], in [9], in [10], in [11], in assay [12] and in [15] was “inactive” in each case. Further, the Potency result in [13] is “inactive”.

In the case of `CCO/N=C(\CC)C1=C(O)CC(c2c(C)cc(C)cc2C)CC1=O` (configuration not stated), the Potency result in [1], in assay [14], in assay [5], in [7] and in [8] was “inactive” each time.

As for `CCCC[N+]1(C)CCCC1` (tested in a mixture with another compound), the Potency entry in assay [1], in assay [14], in assay [4], in [5], in [6] and in assay [7] was “inactive” each time. Further, the Potency result in [8], in assay [12] and in [15] was “inactive” in each case.
